Structures are written as SMILES. “And” between values parts separate entries of the source, which are not always exact repeats. Identical values can stand only once. More than one record can exist for a structure, and the calls need not agree. The source made the active and inactive calls. How the source made its calls: active means hit-call score of the fitted dose curve at least 0.9, where 1 is the maximum; inactive means score below 0.9.

A short description of the test: ATG_E_Box_CIS: Attagene CIS-FACTORIAL HepG2 Assay for human Enhancer Box (E-box) (AID 2282936). The settings on record: HepG2 E-box cis-reporter transcription, actives raise or lower the signal. The procedure:
ATG_CIS is a cell-based, multiplexed-readout assay that uses HepG2, a human liver cell line, with measurements taken at 24 hours after chemical dosing in a 24-well plate.ATG_E_Box_CIS is one of 52 assay component(s) measured or calculated from the ATG_CIS assay. It is designed to make measurements of mRNA induction, a form of inducible reporter, as detected with fluorescence intensity signals by Reverse transcription polymerase chain reaction (RT-PCR) and Capillary electrophoresis technology.Data from the assay component ATG_E_Box_CIS was analyzed into 1 assay endpoint. This assay endpoint, ATG_E_Box_CIS, was analyzed with bidirectional fitting relative to DMSO as the negative control and baseline of activity. Using a type of inducible reporter, measures of mRNA for gain or loss-of-signal activity can be used to understand the reporter gene at the transcription factor-level as they relate to the gene USF1. Furthermore, this assay endpoint can be referred to as a primary readout, because this assay has produced multiple assay endpoints where this one serves a reporter gene function. To generalize the intended target to other relatable targets, this assay endpoint is annotated to the dna binding intended target family, where the subfamily is basic helix-loop-helix protein.
Human liver HepG2 cells are transiently transfected with multiple reporter transcription units (MRTUs) in 6-well plates using FuGene 6 reagent (Roche; 3 ml FuGene/1 mg DNA). The MRTU constructs are regulated by a cis-regulating element (promoter). […] A major difference between the CIS and TRANS system is that in CIS activities of endogenous TFs are measured, whereas the TRANS assay evaluates changes in activities of exogenous, chimeric NR-Gal4 proteins. […] At the end of 24 hour incubation, total RNA was isolated using TriZol reagent (Invitrogen). The isolated RNA is then reverse-transcribed using oligo(dT) primer and Mo-MLV reverse transcriptase (Invitrogen) with DNAse I (Ambion) treatment for 30 min. The one-tenth of the produced cDNA was amplified by PCR using Taq DNA polymerase (Invitrogen) and two reporter sequence-specific primers. The PCR products were fluorescently labeled by primer extension with 6-arboxyfluorescein (6-FAM) 5'-labeled reporter sequence-specific primer (2 min at 95 C, 20 s at 68 C and 10 min at 72 C) and these products were digested with 5U of HpaI (New England Biolabs) for 2h at 37 C. The fragments were purified using Qiaquick PCR columns (Qiagen), analyzed on an ABI 3130xL genetic analyzer (Applied Biosystems) with peak positions identified by using a set of X-rhodamine (ROX)-labeled MapMarker1000 molecular weight standards (BioVentures). The raw capillary electrophoresis data was processed using Attagraph software (Attagene).
`CCCCOC(=O)C(C)OC(=O)CCC` (stereo not given): the result was inactive.
As for `NC(N)=S`, the outcome was inactive.
Still for that read-out and setting: to `CC1=CC[C@@H]2C[C@H]1C2(C)C` belongs “inactive”.
As for `CC(C)CCCC(C)(C)O`, the outcome was inactive.
For the molecule `Nc1ccc(O)c(N)c1`, the outcome was inactive.
With `CCCC[N+](C)(CCCC)CCCC`, the result was inactive.
Regarding `C=C1CC/C=C(\C)CC[C@@H]2[C@@H]1CC2(C)C`, the concentration at half-maximal activity (AC50) is 94.9 µM (active).
As to `CCCCCCCCCCCCCC(=O)OCC`, the result was inactive.
For the molecule `CCCO[Si](OCCC)(OCCC)OCCC`, the outcome was inactive.
For `CN(C)c1ccc(C=O)cc1`, the outcome was inactive.
The same measure, in the same setting: to `CC(O)CNCC(C)O` (stereo not given) belongs “inactive”.
On to `CC(=O)c1ccc(O)cc1`, for which the result was inactive.
Same read-out and setting: the value for `CCCCCC#CC(=O)OC` was “inactive”.
As for `CCC(C)C1CCCCC1=O` (stereo not given), the outcome was inactive.
Same read-out and setting: the value for `CCCCCCOC(C)=O` was “inactive”; that for `CN(C)CCC=C1c2ccccc2CCc2ccccc21` was “inactive”; that for `C=CCCCCCCCCC(=O)OCC` was “inactive”.
`COc1ccc2[nH]cc(CCNC(C)=O)c2c1`: the outcome was inactive.
`O=C(O)c1ccco1`: the outcome was inactive.
For `Brc1cc(Br)cc(Br)c1`, the outcome was inactive.
As for `N=C1N=C(N)c2ccccc21`, the outcome was inactive.
Turning to `C=C(C)C(=O)OCCC[Si](OC)(OC)OC`, the outcome was inactive.
Take `OCCN1CCOCC1`: the result was inactive.
Regarding `C=CC(C)(CCC=C(C)C)OC(=O)CC` (stereo not given), the outcome was inactive.
As to `COc1ccccc1O`, the outcome was inactive.
In the case of `CC(=O)CC(=O)N(C)C`, the outcome was inactive.
In the case of `CC1=CCC(C(C)(C)O)CC1` (stereo not given), the result was inactive.
As for `CC(=N[Si](C)(C)C)O[Si](C)(C)C`, the outcome was inactive.
As for `C[C@H](CCC(=O)O)[C@H]1CC[C@H]2[C@@H]3CC[C@@H]4C[C@H](O)CC[C@]4(C)[C@H]3CC[C@]12C`, the AC50 was 64.2 µM (active).
Consider `C=C(C)C(=O)OCCOCCOC(=O)C(=C)C`, for which the outcome was inactive.
Regarding `CCO[Si](CC)(OCC)OCC`, the outcome was inactive.
`CCCCCCCCSCc1cc(C)c(O)c(CSCCCCCCCC)c1`: the result was inactive.
Still for that read-out and setting: to `NC(=O)c1cccnc1` belongs “inactive”.
For the molecule `O=C(c1ccc(OCCN2CCCCC2)cc1)c1c(-c2ccc(O)cc2)sc2cc(O)ccc12`, the AC50 is 11.1 µM (active) and 7.95 µM (active); the result was inactive.
In the case of `CC1=CC[C@@H](C(C)(C)O)CC1`, the result was inactive.
In the case of `CCOC(=O)C=Cc1ccccc1`, the result was inactive.
Take `Nc1cc([N+](=O)[O-])ccc1C(=O)O`: the outcome was inactive.
On the same count and under the same terms, to `O=C1CCC(=O)N1` belongs “inactive”; to `CCCCOCCOC(=O)c1ccccc1C(=O)OCCOCCCC`, “inactive”.

One may read the AC50 as the concentration giving half of the maximal activity seen.

The values above are taken from PubChem BioAssay (EPA / NIEHS).
